Measurements taken from PubChem BioAssay (NCATS).
Values without a mark were called inactive. Inconclusive results are not listed. Active and inactive are the calls of the source. Unless noted, calls follow the shape of the dose curve; as a rule, active = well fitted curve in either direction with a large enough effect (not every such curve was filed as active); inconclusive = small, poorly fitted or top-dose-only effect, or another doubt; inactive = flat fitted curve, though single readings scatter.

Experiments:
[1] = target: Lysosomal acid glucosylceramidase (Homo sapiens) (UniProt P04062); experiment: Glucocerebrosidase-p2 (AID 348; in the data active = potency below about 10 µM; also: potency is read from the fitted curve at half-maximal effect); conditions: purified GBA, blue fluorogenic substrate, 40 min
Summary of the method: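 Compounds titrated from 0.6 nM upwards against 0.2 nM enzyme in pH 5.9 citric acid/KH2PO4, taurocholate, tween-20; blue fluorogenic substrate 80 uM, 40 min room temperature, stopped and read Ex 365/Em 440 for AC50.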

[2] = AP1 Signaling Pathway (AID 357); conditions: ME-180 AP-1-bla reporter, EGF-induced, beta-lactamase ratio, 5 h; at 7.69 µM (top of the series) unless noted; also: % is scaled to controls: 0 for no effect and ±100 for the full control effect
Summary of the method: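 AP-1-bla ME-180 cells with beta-lactamase reporter under AP-1 response element, stimulated with EC50 EGF; compounds titrated, 5 hours at 37 degrees Celsius. CCF4 read at 460/530 nm ratio; positive and negative modulators judged by AC50.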

[3] = target: Cytochrome P450 1A2 (Homo sapiens) (UniProt P05177); experiment: p450-cyp1a2 (AID 410; calls by dose curve; also: potency is read from the fitted curve at half-maximal effect;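 as to activity change, negative = inhibition: -100% = full effect of reference inhibitor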); conditions: recombinant CYP1A2, luciferin-ME demethylation, luminescence; series mostly up to 57 µM
Summary of the method: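 Human CYP1A2 (20nM) demethylated Luciferin-ME at its Km (100uM) in 100mM KPO4. After 10 min compound preincubation, NADPH regeneration ran the reaction 60 min at room temperature. Luciferin was read by luminescence, normalized to 57 uM furafylline.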

[4] = Stat Signaling Pathway (AID 446); conditions: ME-180 SIE beta-lactamase reporter, IL-6 stimulated, 5 h; at 7.69 µM (top of the series) unless noted;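 also: ME-180 cervical cancer cells given 40 pM IL-6 alongside compound; SIE-controlled beta-lactamase reporter measured as 460/530 nm FRET emission ratio; % is scaled to controls: 0 for no effect and ±100 for the full control effect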
Summary of the method: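 Reporter line: ME-180 cervical carcinoma, SIE-beta-lactamase. Treatment: compound with 40 pM IL-6, 5 hrs, 37 C, in low-serum OPTI-MEM with 10 mM HEPES pH 7.3. Detection: 460/530 nm fluorescence.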

[5] = target: Glucocorticoid receptor (Homo sapiens) (UniProt P04150); experiment: GR-GFP Redistribution (AID 450;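 active = compounds whose dose series gives a full or clear partial fitted curve of increased nuclear translocation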; also: potency is read from the fitted curve at half-maximal effect); conditions: U2OS GR-GFP nuclear translocation, laser cytometry, 2 h
[6] = target: Glucocorticoid receptor (Homo sapiens) (UniProt P04150); experiment: GR-EFC Redistribution (AID 451; calls by dose curve; also: potency is read from the fitted curve at half-maximal effect); conditions: CHO-K1 GR-EFC translocation, beta-gal luminescence, 2 h
Summary of the method: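 Translocation of GR-ED fusion to nuclear EA restores b-gal, read by luminescence after 1 h room-temperature detection. Engineered CHO-K1 biosensor cells, 1,000/well, exposed 2 h at 37 C to titrations up to 46 uM final.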

[7] = target: Mitogen-activated protein kinase 10 (Mus musculus) (UniProt Q61831); experiment: JNK3 AlphaScreen Assay (AID 530); conditions: JNK3 lysate, c-Jun phosphorylation; series mostly up to 57.1 µM;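 also: kinase came from lysate of stimulated human HepG2 cells; signal reports phosphorylation of biotinylated GST-cJun 1-79 at Ser73 with 10 µM ATP; % is scaled to controls: 0 for no effect and ±100 for the full control effect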
Summary of the method: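 Room-temperature AlphaScreen kinase assay; pre-activated HepG2 lysate as JNK3 source, biotin-GST-cJun(1-79) substrate, 10 uM ATP, compound 15 min preincubation.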

[8] = target: 3',5'-cyclic-AMP phosphodiesterase 4B (Homo sapiens) (UniProt Q07343); experiment: qHTS Assay for Inhibitors of PDE-IV (AID 607; active = well fitted activation curve with a large enough effect in the main read-out, with a control signal flat, not every such curve was filed as active; also: % of control where 0% means no effect); conditions: HEK293 ACTOne CNG channel cells, membrane potential fluorescence; series mostly up to 22.9 µM
Summary of the method: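 Cell-based read-out of cAMP via a modified cyclic nucleotide-gated channel and membrane potential dye (535/590 nm) in HEK293 cells expressing PDE4 endogenously. Compounds tested up to 22.9 uM final; 100 uM RO 20-1724 reference.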

[9] = target: Cytochrome P450 3A4 (Homo sapiens) (UniProt P08684); experiment: qHTS Assay for Activators of Cytochrome P450 3A4 (AID 885; active = well fitted curve in the direction sought with a large enough effect; an effect the other way counts as inactive or inconclusive; also: nearly all actives have a fitted effect of over 65% in size); conditions: recombinant CYP3A4, Luciferin-PPXE luminescence, 60 min; series mostly up to 57.1 µM
Summary of the method: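 Signal was normalized against complete inhibition by 57 uM ketoconazole. The reaction used 20nM CYP3A4 with 25uM Luciferin-PPXE, 10-min compound preincubation and a 60-min NADPH-supported step at RT.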

[10] = Confirmation and Secondary Assay for Modulators of Hemoglobin Beta Chain Splicing at IVS2 654 locus (AID 910; active = well fitted curve in the direction sought with a large enough effect; an effect the other way counts as inactive or inconclusive;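 also: HeLa cells stably carrying EGFP split by mutant beta-globin IVS2-654 intron; per-well total GFP intensity by laser scanning cytometry after 2-day treatment; % of control where 0% means no effect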); conditions: HeLa EGFP-654 splicing reporter, GFP fluorescence, 48 h; series mostly up to 38.3 µM
Summary of the method: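 Readout: per-well total peak green fluorescence (488 nm ex, 500–520 nm em) from objects 5–250 µm, reflecting correct splicing of an EGFP-654 reporter. Compounds were applied for 2 days at 37 °C to overnight-plated HeLa EGFP-654 cells; controls were DMSO and 500 nM IVS2-654 PNA.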

[11] = Confirmation and Secondary Assay for Modulators of Hemoglobin Beta Chain Splicing at IVS2 705 locus (AID 930; active = well fitted curve in the direction sought with a large enough effect; an effect the other way counts as inactive or inconclusive;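 also: HeLa cells stably expressing the EGFP-705 splicing reporter; GFP fluorescence per well restored by corrected splicing of the IVS2-705 intron in EGFP; % of control where 0% means no effect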); conditions: HeLa EGFP-705 splicing reporter, GFP fluorescence, 48 h; series mostly up to 38.3 µM
Summary of the method: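 HeLa EGFP-705 reporter; 500 cells/well, o/n 37C 5% CO2; cpd 2 d; 488 ex/500-520 em laser scan; total peak GFP intensity/well. Ref: 500 nM […] antisense PNA.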

[12] = target: Ubiquitin carboxyl-terminal hydrolase 1 (Homo sapiens) (UniProt O94782); experiment: Inhibitors of USP1/UAF1: Pilot qHTS (AID 504865; active = well fitted curve in the direction sought with a large enough effect; an effect the other way counts as inactive or inconclusive;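 also: rhodamine fluorescence freed from ubiquitin-rhodamine substrate followed over time; top concentration of the series differs between compounds; % is scaled to controls: 0 for no effect and ±100 for the full control effect; nearly all actives have a fitted effect of over 35% in size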); conditions: purified USP1/UAF1, Ub-rhodamine cleavage fluorescence; series mostly up to 54.9 µM
Summary of the method: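 In 50mM HEPES pH 7.8 containing 0.5mM EDTA, 1mM TCEP, 0.1 mg/ml BSA and 0.01% Tween-20, 1nM USP1/UAF1 is exposed to compound for 15 min, then Ub-Rho (150nM final) is added and fluorescence is read over time.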

[13] = Primary qHTS for small molecule stabilizers of the endoplasmic reticulum resident proteome: Secreted ER Calcium Modulated Protein (SERCaMP) assay (AID 1508630; active = well fitted curve in the direction sought with a large enough effect; an effect the other way counts as inactive or inconclusive; also: % is scaled to controls: 0 for no effect and ±100 for the full control effect); conditions: SH-SY5Y GLuc-SERCaMP (Gaussia luciferase released on ER calcium loss) secretion, thapsigargin, luminescence; series mostly up to 38.4 µM
Summary of the method: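 GLuc-SERCaMP-expressing SH-SY5Y cells, pretreated 16 h with compound, are challenged with thapsigargin to empty ER calcium stores; after 4 h, coelenterazine is added directly to the medium and luminescence is imaged.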

[14] = NFAT Signaling Pathway (AID 444); conditions: Jurkat NFAT-bla M1, carbachol, beta-lactamase ratio, 5 h; at 7.69 µM (top of the series) unless noted
Summary of the method: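 Read-out: CCF4 FRET ratio (460 nm/530 nm) after 1 h RT dye loading, used for %activity and AC50 from titration series. Cells: Jurkat NFAT-β-lactamase/M1 line, treated with compound plus 1 uM carbachol for 5 h, 37 °C.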

[15] = target: Cytochrome P450 3A4 (Homo sapiens) (UniProt P08684); experiment: qHTS Assay for Inhibitors and Substrates of Cytochrome P450 3A4 (AID 884; active = well fitted curve in the direction sought with a large enough effect; an effect the other way counts as inactive or inconclusive; also: potency is read from the fitted curve at half-maximal effect; nearly all actives have a fitted effect of over 50% in size); conditions: recombinant CYP3A4, Luciferin-PPXE luminescence; series mostly up to 57.1 µM
Summary of the method: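 20 nM human CYP3A4 with 25 uM Luciferin-PPXE (at KM) in 200 mM KPO4, preincubated 10 min with compound; NADPH regeneration started a 60 min RT reaction. Luciferin detected by luminescence, normalized to 57 uM ketoconazole as full inhibition.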

[16] = qHTS Assay for Identification of Small Molecule Agonists for Hypoxia Response Element Signaling Pathway (AID 914; active = well fitted activation curve with a large enough effect in the signal ratio, with a control signal flat, not every such curve was filed as active; the % refers to the signal ratio; also: potency is read from the fitted curve at half-maximal effect); conditions: ME-180 (cervical carcinoma) HRE-bla reporter, beta-lactamase ratio, CoCl2, 17 h; activation: active compounds read high
Summary of the method: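 Read-out: CCF4 FRET ratio of 460nm to 530nm emission (excitation 405nm) after 2.5 hours at room temperature, taken from HRE-bla ME-180 cells that had been exposed to compound and EC50 CoCl2 for 17 hours.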

[17] = target: Cytochrome P450 2C9 (Homo sapiens) (UniProt P11712); experiment: qHTS Assay for Inhibitors and Substrates of Cytochrome P450 2C9 (AID 883; active = well fitted curve in the direction sought with a large enough effect; an effect the other way counts as inactive or inconclusive; also: potency is read from the fitted curve at half-maximal effect; nearly all actives have a fitted effect of over 60% in size); conditions: recombinant CYP2C9, luciferin-H luminescence, 60 min; series mostly up to 57.1 µM
Summary of the method: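 Inhibition of CYP2C9 is scored as loss of luminescence, with 57uM sulphaphenazole defining 100% inhibition. Substrate Luciferin-H is used at 100uM, equal to its KM; enzyme at 10nM in 25mM KPO4, 60 min at 37C with NADPH regeneration.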

[18] = target: Cytochrome P450 2C19 (Homo sapiens) (UniProt P33261); experiment: qHTS Assay for Inhibitors and Substrates of Cytochrome P450 2C19 (AID 899; active = well fitted curve in the direction sought with a large enough effect; an effect the other way counts as inactive or inconclusive; also: potency is read from the fitted curve at half-maximal effect; nearly all actives have a fitted effect of over 60% in size); conditions: recombinant CYP2C19, luciferin-H EGE luminescence; series mostly up to 57.1 µM
Summary of the method: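 5nM enzyme + 10uM Luciferin-H EGE (=KM), 50mM KPO4; cpd pin-transferred, 10 min 37C; NADPH regen, 60 min 37C; stopped w/ luciferin detection reagent, 20 min; luminescence. Normalized to 57uM ketoconazole (AC100).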

Lysosomal acid glucosylceramidase (Homo sapiens), sequence (P04062 whole entry, looked up): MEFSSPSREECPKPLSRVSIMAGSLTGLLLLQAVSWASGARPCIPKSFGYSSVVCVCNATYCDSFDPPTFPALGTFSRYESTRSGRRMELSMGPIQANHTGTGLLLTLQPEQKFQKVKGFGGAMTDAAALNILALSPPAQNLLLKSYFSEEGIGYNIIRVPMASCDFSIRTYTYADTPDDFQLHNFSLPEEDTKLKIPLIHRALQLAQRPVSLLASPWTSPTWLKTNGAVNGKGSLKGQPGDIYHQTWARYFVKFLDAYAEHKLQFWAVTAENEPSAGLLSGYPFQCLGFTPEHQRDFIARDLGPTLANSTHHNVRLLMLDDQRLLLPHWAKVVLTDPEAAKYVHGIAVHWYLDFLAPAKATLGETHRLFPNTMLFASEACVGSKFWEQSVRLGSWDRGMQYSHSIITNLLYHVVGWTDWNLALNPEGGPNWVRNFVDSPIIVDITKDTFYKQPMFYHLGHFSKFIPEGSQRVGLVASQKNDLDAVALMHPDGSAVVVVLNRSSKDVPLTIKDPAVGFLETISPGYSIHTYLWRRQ
Cytochrome P450 3A4 (Homo sapiens), sequence (P08684 whole entry, looked up): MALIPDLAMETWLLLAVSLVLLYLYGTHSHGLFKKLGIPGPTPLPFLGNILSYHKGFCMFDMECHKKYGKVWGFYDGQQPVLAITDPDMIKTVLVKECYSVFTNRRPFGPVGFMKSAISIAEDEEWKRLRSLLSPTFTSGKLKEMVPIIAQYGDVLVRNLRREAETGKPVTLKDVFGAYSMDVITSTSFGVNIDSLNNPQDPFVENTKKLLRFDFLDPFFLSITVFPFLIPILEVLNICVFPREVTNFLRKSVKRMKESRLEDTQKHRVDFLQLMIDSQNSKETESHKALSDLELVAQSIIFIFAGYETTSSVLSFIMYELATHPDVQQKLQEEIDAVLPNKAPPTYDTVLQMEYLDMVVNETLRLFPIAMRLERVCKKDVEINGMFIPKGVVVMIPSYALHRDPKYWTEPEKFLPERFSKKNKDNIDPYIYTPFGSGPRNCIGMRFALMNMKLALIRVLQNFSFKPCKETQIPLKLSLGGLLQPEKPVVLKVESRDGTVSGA
3',5'-cyclic-AMP phosphodiesterase 4B (Homo sapiens), sequence (Q07343 whole entry, looked up): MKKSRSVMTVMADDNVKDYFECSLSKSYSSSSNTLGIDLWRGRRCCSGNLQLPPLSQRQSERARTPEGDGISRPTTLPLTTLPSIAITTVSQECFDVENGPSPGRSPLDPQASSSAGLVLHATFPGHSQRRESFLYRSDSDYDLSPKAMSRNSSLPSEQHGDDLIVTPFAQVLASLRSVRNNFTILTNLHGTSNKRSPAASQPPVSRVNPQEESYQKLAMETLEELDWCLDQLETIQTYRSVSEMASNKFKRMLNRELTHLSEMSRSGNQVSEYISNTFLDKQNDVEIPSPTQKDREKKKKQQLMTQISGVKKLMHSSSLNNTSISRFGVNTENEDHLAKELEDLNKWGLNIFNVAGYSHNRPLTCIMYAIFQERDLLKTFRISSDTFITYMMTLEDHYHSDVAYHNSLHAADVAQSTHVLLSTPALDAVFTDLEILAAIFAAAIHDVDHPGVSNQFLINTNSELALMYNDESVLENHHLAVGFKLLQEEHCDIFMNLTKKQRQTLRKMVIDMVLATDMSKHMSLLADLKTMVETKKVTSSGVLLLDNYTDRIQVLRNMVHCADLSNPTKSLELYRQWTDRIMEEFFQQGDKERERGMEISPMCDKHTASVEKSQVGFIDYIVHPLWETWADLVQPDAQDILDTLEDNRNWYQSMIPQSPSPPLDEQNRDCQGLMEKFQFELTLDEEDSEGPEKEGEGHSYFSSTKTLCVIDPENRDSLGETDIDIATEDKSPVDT
Cytochrome P450 1A2 (Homo sapiens), sequence (P05177 whole entry, looked up): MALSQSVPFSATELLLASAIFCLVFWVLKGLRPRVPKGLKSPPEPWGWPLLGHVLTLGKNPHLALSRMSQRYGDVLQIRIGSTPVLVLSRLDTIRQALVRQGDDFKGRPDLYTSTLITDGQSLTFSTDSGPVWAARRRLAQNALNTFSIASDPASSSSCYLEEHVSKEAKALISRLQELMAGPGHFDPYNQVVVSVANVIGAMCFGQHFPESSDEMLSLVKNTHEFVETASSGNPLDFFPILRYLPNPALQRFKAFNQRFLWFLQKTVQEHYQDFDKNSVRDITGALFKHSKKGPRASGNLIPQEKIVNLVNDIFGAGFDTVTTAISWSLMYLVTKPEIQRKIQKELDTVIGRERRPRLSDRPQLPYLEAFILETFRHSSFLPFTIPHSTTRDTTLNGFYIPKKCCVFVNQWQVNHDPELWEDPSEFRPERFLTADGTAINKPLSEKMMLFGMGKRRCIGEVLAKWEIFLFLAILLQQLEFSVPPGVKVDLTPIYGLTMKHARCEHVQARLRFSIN
Glucocorticoid receptor (Homo sapiens), sequence (P04150 whole entry, looked up, the tested form may be a part): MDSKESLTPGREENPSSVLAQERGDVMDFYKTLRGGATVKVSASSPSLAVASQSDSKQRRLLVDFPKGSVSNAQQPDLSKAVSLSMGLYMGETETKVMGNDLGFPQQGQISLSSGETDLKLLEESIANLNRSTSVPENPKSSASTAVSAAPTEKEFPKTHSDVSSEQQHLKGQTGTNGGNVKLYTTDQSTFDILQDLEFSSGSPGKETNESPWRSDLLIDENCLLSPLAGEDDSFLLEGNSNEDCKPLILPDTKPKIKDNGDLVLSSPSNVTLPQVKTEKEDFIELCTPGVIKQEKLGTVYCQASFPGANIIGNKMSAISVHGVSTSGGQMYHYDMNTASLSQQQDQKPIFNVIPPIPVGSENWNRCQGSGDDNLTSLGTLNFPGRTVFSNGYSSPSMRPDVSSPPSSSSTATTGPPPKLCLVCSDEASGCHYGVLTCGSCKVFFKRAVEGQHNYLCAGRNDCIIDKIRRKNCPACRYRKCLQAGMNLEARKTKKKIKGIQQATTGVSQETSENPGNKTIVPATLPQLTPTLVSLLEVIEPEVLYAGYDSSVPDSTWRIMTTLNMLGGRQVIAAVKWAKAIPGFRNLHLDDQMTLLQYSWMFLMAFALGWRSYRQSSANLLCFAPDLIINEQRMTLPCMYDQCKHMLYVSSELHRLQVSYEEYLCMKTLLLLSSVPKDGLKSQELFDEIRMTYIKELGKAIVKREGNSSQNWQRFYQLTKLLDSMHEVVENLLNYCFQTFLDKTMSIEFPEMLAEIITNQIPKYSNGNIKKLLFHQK
Cytochrome P450 2C9 (Homo sapiens), sequence (P11712 whole entry, looked up): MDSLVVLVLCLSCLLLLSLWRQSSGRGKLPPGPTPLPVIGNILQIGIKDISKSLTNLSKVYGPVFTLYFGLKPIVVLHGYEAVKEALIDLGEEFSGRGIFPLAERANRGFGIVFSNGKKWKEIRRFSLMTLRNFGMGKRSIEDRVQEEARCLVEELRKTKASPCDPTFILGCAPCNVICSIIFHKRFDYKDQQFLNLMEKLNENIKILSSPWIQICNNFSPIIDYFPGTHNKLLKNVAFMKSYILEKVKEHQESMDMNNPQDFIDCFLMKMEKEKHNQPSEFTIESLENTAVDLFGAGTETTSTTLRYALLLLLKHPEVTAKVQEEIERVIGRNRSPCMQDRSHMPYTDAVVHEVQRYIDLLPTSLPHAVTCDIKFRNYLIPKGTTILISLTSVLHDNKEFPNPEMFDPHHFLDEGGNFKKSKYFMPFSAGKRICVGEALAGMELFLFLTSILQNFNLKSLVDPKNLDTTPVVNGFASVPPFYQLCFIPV
Ubiquitin carboxyl-terminal hydrolase 1 (Homo sapiens), sequence (O94782 whole entry, looked up): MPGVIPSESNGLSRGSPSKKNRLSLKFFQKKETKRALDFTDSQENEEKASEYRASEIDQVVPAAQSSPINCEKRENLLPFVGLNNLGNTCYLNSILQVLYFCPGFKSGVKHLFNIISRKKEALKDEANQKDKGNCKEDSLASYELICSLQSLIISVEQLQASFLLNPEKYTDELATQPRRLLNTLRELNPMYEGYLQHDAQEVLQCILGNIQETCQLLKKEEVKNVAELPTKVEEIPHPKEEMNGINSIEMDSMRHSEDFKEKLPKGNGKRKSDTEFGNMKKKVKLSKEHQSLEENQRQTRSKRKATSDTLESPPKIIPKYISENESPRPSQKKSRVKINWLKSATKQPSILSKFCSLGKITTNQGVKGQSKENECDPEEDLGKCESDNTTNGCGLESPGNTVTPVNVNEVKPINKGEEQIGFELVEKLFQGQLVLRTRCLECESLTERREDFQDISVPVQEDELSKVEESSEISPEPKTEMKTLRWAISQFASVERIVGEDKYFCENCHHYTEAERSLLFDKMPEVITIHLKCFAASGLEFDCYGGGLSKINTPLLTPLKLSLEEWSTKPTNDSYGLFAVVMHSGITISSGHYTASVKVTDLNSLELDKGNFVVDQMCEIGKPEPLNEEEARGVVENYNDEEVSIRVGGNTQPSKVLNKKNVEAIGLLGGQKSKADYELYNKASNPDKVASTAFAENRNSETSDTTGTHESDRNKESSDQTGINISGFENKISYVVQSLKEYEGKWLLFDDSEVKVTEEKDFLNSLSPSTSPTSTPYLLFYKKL
Cytochrome P450 2C19 (Homo sapiens), sequence (P33261 whole entry, looked up): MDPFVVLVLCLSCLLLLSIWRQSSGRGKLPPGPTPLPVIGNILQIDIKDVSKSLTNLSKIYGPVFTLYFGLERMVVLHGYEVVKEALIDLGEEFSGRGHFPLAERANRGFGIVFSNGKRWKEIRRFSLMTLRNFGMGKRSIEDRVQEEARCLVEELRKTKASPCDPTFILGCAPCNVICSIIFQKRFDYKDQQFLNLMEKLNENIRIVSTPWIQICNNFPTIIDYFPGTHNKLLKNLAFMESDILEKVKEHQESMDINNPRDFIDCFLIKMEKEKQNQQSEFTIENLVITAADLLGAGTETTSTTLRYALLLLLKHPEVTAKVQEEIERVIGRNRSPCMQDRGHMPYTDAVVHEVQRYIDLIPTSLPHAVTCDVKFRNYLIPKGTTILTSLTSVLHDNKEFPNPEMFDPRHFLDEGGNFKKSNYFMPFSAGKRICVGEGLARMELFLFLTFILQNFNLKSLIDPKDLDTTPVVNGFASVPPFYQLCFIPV

**Q.** With `Clc1ccccc1-c1cc(NCc2cccnc2)ncn1` as the molecule, how does the Potency [1] read?
**A.** > 11.4 µM

**Q.** What about the activity change, negative = inhibition [2] of the same molecule?
**A.** -5.3%

**Q.** What about the Potency [3] of the same molecule?
**A.** 3.16 µM (active)

**Q.** What about the activity, negative = inhibition [4] of the same molecule?
**A.** 6.36%

**Q.** What about the Potency [5] of the same molecule?
**A.** > 46 µM

**Q.** And the Potency [6]?
**A.** > 46 µM

**Q.** What about the Potency [7] of the same molecule?
**A.** inactive

**Q.** What about the Potency [8] of the same molecule?
**A.** inactive

**Q.** What about the Potency [9] of the same molecule?
**A.** inactive

**Q.** What about the Potency [10] of the same molecule?
**A.** inactive

**Q.** And the outcome [11]?
**A.** inactive

**Q.** And the Potency [12]?
**A.** inactive

**Q.** What about the outcome [13] of the same molecule?
**A.** inactive

**Q.** With `Cc1nc2cnc(Oc3cccc(Cl)c3)nc2n(CCc2ccccc2)c1=O` as the molecule, how does the Potency [1] read?
**A.** > 11.4 µM

**Q.** And the activity change, negative = inhibition [2]?
**A.** 2.12%

**Q.** What about the Potency [3] of the same molecule?
**A.** 12.6 µM (active)

**Q.** What about the activity, negative = inhibition [4] of the same molecule?
**A.** 18.7%

**Q.** And the Potency [5]?
**A.** > 9.22 µM

**Q.** And the Potency [6]?
**A.** > 46 µM

**Q.** And the Potency [7]?
**A.** inactive

**Q.** And the outcome [13]?
**A.** inactive

**Q.** What does the source list for `COCCn1c(=O)c(-c2cn(C)c3ccccc23)nc2cnc(Oc3ccccc3)nc21`?
**A.** Potency [1]: > 11.4 µM; activity change, negative = inhibition [2]: 26.2%; Potency [3]: 10 µM (active); activity change, negative = inhibition [14]: 19.4%; Potency [5]: > 9.22 µM; Potency [6]: > 46 µM; Potency [8]: inactive; Potency [15]: 3.16 µM (active); Potency [9]: inactive; Potency [16]: 3.16 µM (active); outcome [13]: inactive

**Q.** For `N#Cc1cccc(-c2nc3cnc(N4CCNCC4)nc3n(C3CC3)c2=O)c1`, which Potency [1] is on record?
**A.** > 11.4 µM

**Q.** What about the activity change, negative = inhibition [2] of the same molecule?
**A.** 13.2%

**Q.** And the Potency [3]?
**A.** 5.01 µM (active)

**Q.** What about the activity change, negative = inhibition [14] of the same molecule?
**A.** 26.2%

**Q.** And the Potency [5]?
**A.** > 9.22 µM

**Q.** What about the Potency [6] of the same molecule?
**A.** > 46 µM

**Q.** And the Potency [7]?
**A.** inactive

**Q.** What about the Potency [8] of the same molecule?
**A.** inactive

**Q.** And the Potency [17]?
**A.** 631 nM (active)

**Q.** What about the Potency [9] of the same molecule?
**A.** inactive

**Q.** And the outcome [13]?
**A.** inactive

**Q.** For `O=C(c1cnccn1)N1CCC2(CC1)CN(c1ccccc1)C2`, which Potency [1] is on record?
**A.** > 11.4 µM

**Q.** What about the activity change, negative = inhibition [2] of the same molecule?
**A.** -9.4%

**Q.** What about the Potency [3] of the same molecule?
**A.** inactive

**Q.** And the activity change, negative = inhibition [14]?
**A.** 14%

**Q.** What about the activity, negative = inhibition [4] of the same molecule?
**A.** -6.18%

**Q.** And the Potency [6]?
**A.** > 46 µM

**Q.** And the Potency [8]?
**A.** inactive

**Q.** What about the outcome [13] of the same molecule?
**A.** inactive

**Q.** Which results are given for `O=c1c(-c2cccc(Cl)c2)nc2cncnc2n1Cc1ccccc1Cl`?
**A.** Potency [1]: > 11.4 µM; activity change, negative = inhibition [2]: 15.6%; Potency [3]: 2 µM (active); activity, negative = inhibition [4]: -2.1%; Potency [5]: > 9.22 µM; Potency [6]: > 46 µM; Potency [7]: inactive; Potency [17]: 3980 nM (active); Potency [9]: inactive; Potency [18]: 5.01 µM (active); outcome [13]: inactive

**Q.** For `Cn1cccc1C(=O)N1CCC2(CCCN(c3ccc(-c4ccccc4)cc3)C2)CC1`, which Potency [1] is on record?
**A.** > 11.4 µM

**Q.** And the activity change, negative = inhibition [2]?
**A.** 15.7%

**Q.** And the Potency [3]?
**A.** 15.8 µM (active)

**Q.** And the activity change, negative = inhibition [14]?
**A.** -14.9%

**Q.** And the activity, negative = inhibition [4]?
**A.** 3.39%

**Q.** And the Potency [6]?
**A.** > 46 µM

**Q.** What about the Potency [8] of the same molecule?
**A.** inactive

**Q.** And the outcome [13]?
**A.** inactive

**Q.** Which results are given for `O=C(c1cnccn1)N1CCC2(CC1)CN(c1cccc(-c3ccccc3)c1)C2`?
**A.** Potency [1]: > 11.4 µM; activity change, negative = inhibition [2]: -8.05%; Potency [3]: 15.8 µM (active); activity change, negative = inhibition [14]: -5.73%; Potency [6]: > 46 µM; Potency [8]: inactive; Potency [9]: inactive; outcome [13]: inactive
